Hits are enriched below; roughly 19% of the tested compounds scored in any of these assays.
DT40 TDP1 no CPT: qHTS for Inhibitors of human tyrosyl-DNA phosphodiesterase 1 (TDP1): qHTS in cells in absence of CPT; Potency, µM (titrated, usually from 46.2 µM), for the others: at the top dose activity change, negative = growth inhibition, actives largely listed as inhibitors; hit rate 15% among 420,000; DT40 Tdp1-/- hTDP1 cells, no CPT, ATP luminescence, 48 h; further: nearly all actives have a fitted effect of over 55% in size
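Growth of hTDP1-complemented DT40 Tdp1-knockout cells is measured by ATP luminescence after at least 48 hr compound exposure at 37 °C, with DMSO substituting for the 20 nM CPT used in the parallel screen.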
DT40 TDP1 CPT: growth inhibition of DT40 Tdp1-/-;hTDP1 cells with camptothecin (screen for TDP1 inhibitors) | Potency, µM (highest dose often 46.2 µM), inactives show at the highest dose activity change, negative = growth inhibition, most hits filed as inhibitors | chicken DT40 Tdp1-/-;hTDP1 cells + 20 nM CPT, ATP luminescence, 48 h | AID 686979 | hit rate 12% among 420,000; further: nearly all actives have a fitted effect of over 55% in size
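Chicken DT40 Tdp1-/- cells stably complemented with human TDP1 were seeded at 400 cells/well in medium containing 20 nM camptothecin, exposed to pin-transferred compounds, and grown at 37 °C for at least 48 hr. Viability was read as ATP luminescence.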
VP16 counter: Gal4-VP16 reporter inhibition counter-screen | hit rate 3.5% among 310,000 | Potency, µM (series often up to 53.6 µM), inactives show at the top dose activity, negative = inhibition, usual class: inhibitors | AID 2546 | Drosophila S2 Gal4-VP16 UAS-luciferase, luminescence, 20 h;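 further: Gal4-VP16 expression switched on by copper sulfate through the metallothionein promoter; nearly all actives have a fitted effect of over 50% in size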
TDP1 block: blocks human tyrosyl-DNA phosphodiesterase 1. Q9NUW8. recombinant TDP1, AlphaScreen DNA substrate cleavage. Potency, µM (titrated, usually from 130 µM), inactives show at the top dose activity change, negative = inhibition, hits mostly inhibitors. hit rate 0.28% among 350,000. AID 485290; further: nearly all actives have a fitted effect of over 40% in size
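Compounds were preincubated with Tdp1 (1 nM final) for 15 min at room temperature before substrate (15 nM final) started a 5 min reaction; beads (10 ug/ml final) were then added for 10 min before AlphaScreen detection.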
RORgamma inh: inhibitors of mouse ROR gamma transcriptional activity; AID 2551; Drosophila S2 Gal4-RORgamma UAS-luciferase reporter, 20 h; hit rate 5.4% among 310,000; Potency, µM (top dose mostly 53.6 µM), for the others: at the top dose activity change, negative = inhibition, hits mostly inhibitors; further: nearly all actives have a fitted effect of over 60% in size
Target sequence (P51450 whole entry, looked up, the tested form may be a part): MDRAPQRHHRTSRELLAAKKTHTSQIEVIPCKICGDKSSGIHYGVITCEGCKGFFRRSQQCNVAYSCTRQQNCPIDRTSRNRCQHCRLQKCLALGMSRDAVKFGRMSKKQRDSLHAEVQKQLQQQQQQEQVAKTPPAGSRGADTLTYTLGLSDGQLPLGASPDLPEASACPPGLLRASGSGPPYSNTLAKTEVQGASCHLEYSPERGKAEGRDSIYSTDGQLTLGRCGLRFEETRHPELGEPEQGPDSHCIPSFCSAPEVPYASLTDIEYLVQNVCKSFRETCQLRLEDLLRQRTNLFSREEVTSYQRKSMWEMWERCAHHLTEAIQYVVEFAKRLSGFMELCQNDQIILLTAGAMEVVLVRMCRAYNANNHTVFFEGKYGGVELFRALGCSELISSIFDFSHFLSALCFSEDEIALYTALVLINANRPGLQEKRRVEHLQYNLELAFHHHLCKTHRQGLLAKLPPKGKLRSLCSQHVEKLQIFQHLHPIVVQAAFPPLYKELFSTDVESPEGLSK
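Stably transfected Drosophila Schneider cells are the test system, with ROR gamma fused to Gal4 and luciferase under UAS control; luminescence is read after 20 hr of 700 uM copper sulfate induction at ambient temperature.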
* hit, by the source's call; ? = inconclusive; . = not tested or not shown; [ ] = dose if it differs, or a comment. The call rests on the fitted dose curve; in most records, active means well fitted curve in the direction sought with a large enough effect; inconclusive means small, poorly fitted or top-dose-only effect, or another doubt; inactive means no such curve, though single readings can be large; an effect the other way counts as inactive or inconclusive. On the % scale 0 is the no-effect control and ±100 the full control effect; potency means the concentration at half of the fitted maximal effect.

SMILES | DT40 TDP1 no CPT | DT40 TDP1 CPT | VP16 counter | TDP1 block | RORgamma inh
Cc1cc(C(=O)N2CCCC(N3CCN(c4ccc(F)cc4)CC3)C2)no1 (stereo unspecified) | -20.5% | -1.3% | -0.2% | 1.4% | 13.0%
Cc1ccc(S(=O)(=O)N2CCOCC2)cc1C(=O)OCC(=O)NC1CCCC1 | -4.7% | -10.7% | . | -3.8% | .
Cc1onc(-c2ccc(Cl)cc2Cl)c1-c1csc(N/N=C/c2ccccc2Cl)n1 | 11.6µM* | ? | -6.9% | 5.9% | -30.4%
CCS(=O)(=O)c1ccc(O)c(NC(=O)Nc2cccc3ccccc23)c1 | 6.7% | 21.6% | 0.3% | 1.3% | -23.6%
O=C(Nc1ccc(N2CCCC2)cc1)c1cccc(Cl)c1 | 13µM* | -23.6% | -17.7% | . | ?
CCn1cnc2cc(NCc3cccs3)ccc21 | 3.0% | -24.6% | 2.9% | -4.3% | -17.7%
Cc1c(OCc2ccccc2)c(=O)ccn1Cc1ccc(Cl)cc1 | 16.4µM* | ? | 0.5% | 4.0% | -19.3%
COCCNc1nc(-c2cccc(OC)c2)nc2ccccc12 | 6.51µM* | 18.4µM* | 3.0% | 7.7%[56.1 µM] | 0.6%
COc1ccccc1/C=C/C=N/n1c(-c2ccncc2)n[nH]c1=S | -7.9% | 0.8% | ? | -1.2% | ?
COc1ccc(C2CC(c3ccccc3)Oc3cc(OC)ccc32)cc1 (stereo unspecified) | . | . | 2.6% | -9.1% | 10.3%
Oc1ccc(NCc2cccc(OCc3ccc(F)cc3)c2)cc1 | 18.4µM* | 23.1µM* | ? | 8.5% | 10µM*
CCN(CC)C(=O)c1cccc(-c2csc(C(C)(O)c3ccc(OC)cc3)n2)c1 (stereo unspecified) | 4.61µM* | 5.8µM* | . | . | .
COc1ccc(C(=O)Nc2ccc3nc(SCC(=O)N4CCc5ccccc54)sc3c2)cc1 | 5.17µM* | 2.91µM* | . | -1.6% | .
O=C(NCc1ccc2c(c1)OCO2)c1nc(S(=O)(=O)Cc2ccccc2F)ncc1Cl | 2.06µM* | 4.11µM* | 3.55µM* | 2.7% | 7.08µM*
COc1ccc(/C=N\NC(=O)C2=NNC(=O)C2C)cc1 (stereo unspecified) | -27.2% | -28.7% | 3.16µM* | 4.0% | 12.6µM*
Cc1ccc(-n2c(O)c(C=Nc3cc(C)on3)c3ccccc3c2=O)c(C)c1 | 4.61µM* | 1.64µM* | 11.5% | 5.5% | 66.9%
CC(=O)Nc1sc2c(c1C#N)CCCCC2 | -13.6% | -5.0% | -10.2% | 2.5% | ?
CC(=O)Nc1cccc2ccc(O)cc12 | -8.4% | -1.5% | . | . | .
COCCNC(=S)N/N=C/c1c2ccccc2cc2ccccc12 | 4.11µM* | 3.66µM* | ? | 5.5%[0.0935 µM] | 7.08µM*
Cn1cc(C(=O)Nc2ccc(F)c(Cl)c2)cn1 | ? | -16.0% | -2.4% | 3.1% | -3.6%
Cc1nc(N2CCOCC2)[nH]c(=O)c1C(O)C(Cl)(Cl)Cl (stereo unspecified) | -29.4% | -17.0% | -25.5% | 2.6% | 32.2%
CN(C)Cc1ccccc1C(O)(c1ccccc1)c1ccccc1 | ? | 29.1µM* | 5.0% | . | 4.7%
Cc1cccc(NC(=O)Nc2nnc([C@@H]3C[C@H](O)[C@@H](CO)O3)s2)c1 | -10.0% | ? | . | . | .
Cc1ccc(NC(=S)NCC(C)CSc2ccc(Cl)cc2)cc1 (stereo unspecified) | ? | -4.1% | ? | 1.1% | 2.82µM*
Cc1cc(=O)n2nc(N3CCC(C(=O)NCCc4ccccc4)CC3)sc2n1 | -4.7% | -12.9% | 2.6% | 8.8% | 32.5%
SMILES | DT40 TDP1 no CPT | DT40 TDP1 CPT | VP16 counter | TDP1 block | RORgamma inh
CCN=c1scc(-c2ccc(F)cc2)n1/N=C/c1ccccn1 | 16.4µM* | ? | 1.5% | 2.7% | 17.8µM*
COC(=O)[C@@H]1ON2OCC(C)=C3CCCC[C@@]32[C@H]1C(=O)OC | 23.5% | 21.8% | . | . | .
Cc1cc(=O)[nH]c(NN=C2CCC(C(C)(C)C)CC2)n1 (stereo unspecified) | 14.3% | -1.2% | -11.5% | 0.0% | 7.6%
NC(=S)Cc1nc(-c2ccccc2)cs1 | ? | ? | 8.91µM* | 5.6% | 11.2µM*
COc1ccc(-c2oc(=O)c3cc(OC)c(OC)cc3c2C#CCCO)cc1 | 20.6µM* | ? | . | 0.8% | .
O=S(=O)(/N=C(/Nc1cccnc1)c1ccccc1)c1ccc(F)cc1F | -40.1% | -11.3% | . | 2.7% | .
COc1cc(/C=C/C(=O)c2ccc(O)cc2O)ccc1O | . | . | -23.7% | 16.1% | ?
O=C(CCCN1C(=O)/C(=C\c2ccco2)SC1=S)Nc1ccc2ccccc2c1 | ? | ? | 10µM* | 7.9% | 12.6µM*
Cc1ccc(C(C)C)c(OCC(=O)NC(=S)Nc2ccccc2N2CCOCC2)c1 | 16.4µM* | 23.1µM* | . | 3.0% | .
COc1ccc(C(=O)Nc2ccc3nc(SCc4ccc(C)cc4)sc3c2)cc1 | ? | -20.9% | . | -1.6% | .
Cc1[nH]c2ccccc2c1N=Nc1c(C)n(C)n(-c2ccccc2)c1=O | ? | 20.6µM* | -6.3% | 5.9% | 29.0%
c1ccc(Cn2nnnc2C(c2ccncc2)N2CCOCC2)cc1 (stereo unspecified) | -11.0% | -11.7% | 0.7% | 4.2% | 2.0%
C=C1CCC[C@]2(C)C[C@H]3OC(=O)C(CNC(CC)CO)[C@H]3CC12 (stereo partly specified) | 18.4µM* | ? | 0.3% | . | -19.7%
CCCOc1ccc(C(=O)Nc2ccc(S(=O)(=O)NC3=NCCCCC3)cc2)cc1 | 20.6µM* | 13µM* | . | . | .
CN1CCN(c2ccc(NC(=O)c3ccc4ccccc4c3)cc2)CC1 | ? | ? | ? | 2.6% | 11.2µM*
Cc1cc(F)ccc1NC(=O)CCn1nc(C)c(S(=O)(=O)N2CCCCC2)c1C | -7.3% | 5.7% | . | 1.2% | .
CC(=O)c1cccc(NC(=O)CCc2nnc3ccc(NCc4ccco4)nn23)c1 | -17.6% | ? | -6.4% | 25.1µM* | 13.3%
COc1cccc(C2C(C(=O)Nc3ccc(Cl)cc3)=C(C)Nc3nc4ccccc4n32)c1OC (stereo unspecified) | ? | 20.6µM* | . | 4.5% | .
COc1ccccc1C1CC(c2cccs2)=NN1C(=O)CCC(=O)O (stereo unspecified) | -5.4% | -28.7% | -2.1% | . | -17.0%
COc1ccccc1N1CCN(c2nc(CNC(=O)C3CCOC(C)(C)C3)nc3ccccc23)CC1 (stereo unspecified) | 16.4µM* | ? | . | . | .
CC(NC(=O)CN1CCN(c2ncccn2)CC1)c1ccc(F)cc1 (stereo unspecified) | -5.6% | -14.6% | 0.6% | 3.1% | -0.4%

Compound activity as filed in PubChem BioAssay.
